# In PubChem BioAssay AID624167 (Sanford-Burnham Center for Chemical Genomics, 2012):
# Assay: Peg3 promoter luciferase inhibitors, potency, dose response, cell-based, HeLa, CREF/GAPDH counter-screen panel (AID 624167)
# Details: CREF/GAPDH counter-screens; run 2, dose range 1, at 100 µM (top of the series)
row,SMILES,inhibition
1,COc1ccc(NC(=O)c2cc(-c3ccccn3)nc3ccccc23)cc1S(=O)(=O)N(C)C,60.4%
2,O=[N+]([O-])c1ccc(S(=O)(=O)c2ccccc2)nc1,94.5%
3,OCCCNc1nccc(-c2cc(Nc3cccc(Cl)c3)ncn2)n1,51.4%
4,O=C(O)c1ccc(CN2C(=O)c3cccc4c([N+](=O)[O-])ccc(c34)C2=O)cc1,100%
5,Cc1ccccc1CNC(=O)C1CCCN(c2nnc(C)c3c(C)n(-c4ccccc4)nc23)C1 (stereo not drawn),94.8%
6,C/C(=N\NC(=O)c1cc(C2CC2)nc2ccccc12)c1ccc(O)cc1O,-6.29%
7,Cc1ccc(C(C[N+](=O)[O-])Sc2ccc(N)cc2)cc1 (stereo not drawn),99.2%
8,CCc1ccc(/C=C2\SC(=S)N(CCCC(=O)Nc3ccccn3)C2=O)cc1,25.6%
9,COc1cccc2c1C(=O)c1c(O)c3c(c(O)c1C2=O)CC(O)(C(C)=NNC(=O)c1ccc(Cl)c(Cl)c1)CC3OC1CC(N)C(O)C(C)O1 (stereo not drawn),99.4%
10,CN1OC[C@@H]2CN(S(=O)(=O)c3cccc(C(F)(F)F)c3)[C@H](c3ccc(-c4cc5ccccc5o4)cc3)C[C@@H]21,70.9%
11,O=C(N/N=C/c1c(O)ccc2ccccc12)c1ccc(CO)nc1,3.42%
12,CCCC(=O)NC(c1ccc(C(C)C)cc1)c1ccc2cccnc2c1O (stereo not drawn),45.7%
13,COc1cc(C(=O)N/N=C(\c2ccccc2)c2ccccn2)cc(OC)c1OC,11.7%
14,COc1cc(CNCCCN2CCOCC2)cc(Br)c1OCc1ccc(Cl)cc1,90.7%
15,C=CCn1c(C)cc(C(=O)COc2ccc(C)nc2[N+](=O)[O-])c1C,51.8%
16,CC(=O)c1ccc(-c2cnc3c(NC=O)cc(-c4ccccc4Oc4ccccc4)cn23)cc1,40%
17,Cc1ccc(-n2c(N)c(C(=O)Nc3c(C)n(C)n(-c4ccccc4)c3=O)c3nc4ccccc4nc32)cc1,81.3%

row,SMILES,inhibition
1,COc1cccc(OC)c1C(=O)Nc1cc(C)nn1-c1nc2ccccc2[nH]1,54.4%
2,CCOc1cccc(/C=N/NC(=S)Nc2cc(S(=O)(=O)N3CCOCC3)ccc2N2CCOCC2)c1O,-7.85%
3,CCc1ccc(/C=C2\SC(=S)N(CCCC(=O)NC3=NCCS3)C2=O)cc1,72.9%
4,NS(=O)(=O)c1ccc(CCNc2nn3c(-c4ccc(F)c(Cl)c4)cnc3s2)cc1,75.5%
5,C=CCn1c(COc2ccccc2)nnc1SC(C)C(=O)N/N=C/c1cc(Cl)ccc1O (stereo not drawn),59.9%
6,COc1ccc(/C=C2/CCCC(CN(C)C)C2=O)cc1 (stereo not drawn),67.1%
7,CCCC(=O)NC(c1ccc(C)cc1)c1ccc2cccnc2c1O (stereo not drawn),57.9%
8,O=C(N/N=C/c1sc(N2CCOCC2)nc1-c1ccccc1)c1cccc(S(=O)(=O)N2CCCC2)c1,42.2%
9,O=C(CCl)N1c2ccccc2Sc2ccc3ccccc3c21,100%
10,CCCCC(=O)NC(c1ccccc1)c1ccc2cccnc2c1O (stereo not drawn),45.2%
11,O=C(COc1ccc2c(c1)CCC2)Nc1ccccn1,94.9%
12,O=c1c2ccccc2sc2nc(CCl)nn12,99.3%
13,O=C(CCSc1nc2ccccc2s1)N/N=C/c1c(O)ccc2ccccc12,0.467%
14,CN(C)c1c([N+](=O)[O-])cc(N2C(=O)C=CC2=O)cc1[N+](=O)[O-],98.5%
15,COc1ccc(-n2cc(-c3ccccc3)c3c(N4CCOCC4)ncnc32)cc1,91.3%
16,O=C(Nc1ccc(Cc2ccncc2)cc1)c1ccc([N+](=O)[O-])o1,95.3%
